# Measured values published in paper PMC5540273 (PLoS ONE, 2017).
# Like-named read-outs stand apart in the source and are kept apart here.
# Tests used:
# PKAC-alpha = test system: T1, PKAC-alpha; conditions: concentration: 1 μM, replicates: in singlicate; n = 1
# T1 construct: gene PRKACA
# PKAC-beta = test system: T2, PKAC-beta; conditions: concentration: 1 μM, replicates: in singlicate; n = 1
# T2 construct: gene PRKACB
# PKMYT1 = conditions: concentration: 1 μM, replicates: in singlicate; n = 1
# PKN1 = conditions: concentration: 1 μM, replicates: in singlicate; n = 1
# PKN2 = conditions: concentration: 1 μM, replicates: in singlicate; n = 1
# PLK1 = conditions: n = 1
# PLK2 = conditions: concentration: 1 μM, replicates: in singlicate; n = 1
# PLK3 = conditions: concentration: 1 μM, replicates: in singlicate; n = 1
# PLK4 = conditions: concentration: 1 μM, replicates: in singlicate; n = 1
# PRKCD = conditions: concentration: 1 μM, replicates: in singlicate; n = 1
# PRKCE = conditions: concentration: 1 μM, replicates: in singlicate; n = 1
# PRKCH = conditions: concentration: 1 μM, replicates: in singlicate; n = 1
# PRKCI = conditions: concentration: 1 μM, replicates: in singlicate; n = 1
# PRKCQ = conditions: concentration: 1 μM, replicates: in singlicate; n = 1
# PRKD1 = conditions: concentration: 1 μM, replicates: in singlicate; n = 1
# PRKD2 = conditions: concentration: 1 μM, replicates: in singlicate; n = 1
# PRKD3 = conditions: concentration: 1 μM, replicates: in singlicate; n = 1
# PRKG1 = conditions: concentration: 1 μM, replicates: in singlicate; n = 1
# PRKG2 = conditions: concentration: 1 μM, replicates: in singlicate; n = 1
# PRKR = test system: T3, PRKR; conditions: concentration: 1 μM, replicates: in singlicate; n = 1
# T3 construct: gene EIF2AK2
# [1] = concentration: 1 μM, replicates: in singlicate
# 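Also: KINOMEscan kinase panel screen.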
smiles,measurement,setting,value
Cc1cccc(-c2nc(Nc3ccc4c(cnn4C)c3)c3ccccc3n2)n1 [GW876731],%Inh,PKAC-alpha,0%
same,%Inh,PKAC-beta,14%
same,%Inh,PKMYT1,4%
same,%Inh,PKN1,55%
same,%Inh,PKN2,33%
same,%Inh,PLK1; [1],7%
same,%Inh,PLK2,0%
same,%Inh,PLK3,0%
same,%Inh,PLK4,13%
same,%Inh,PRKCD,5%
same,%Inh,PRKCE,15%
same,%Inh,PRKCH,0%
same,%Inh,PRKCI,0%
same,%Inh,PRKCQ,0%
same,%Inh,PRKD1,99.2%
same,%Inh,PRKD2,99.6%
same,%Inh,PRKD3,90.2%
same,%Inh,PRKG1,9%
same,%Inh,PRKG2,0%
same,%Inh,PRKR,0%
CCn1c(-c2nonc2N)nc2ccccc21 [SB-693162/GW549034],%Inh,PKAC-alpha,0%
same,%Inh,PKAC-beta,0%
same,%Inh,PKMYT1,0%
same,%Inh,PKN1,0%
same,%Inh,PKN2,0%
same,%Inh,PLK1; [1],62%
same,%Inh,PLK2,21%
same,%Inh,PLK3,34%
same,%Inh,PLK4,30%
same,%Inh,PRKCD,0%
same,%Inh,PRKCE,44%
same,%Inh,PRKCH,17%
same,%Inh,PRKCI,31%
same,%Inh,PRKCQ,16%
same,%Inh,PRKD1,0%
same,%Inh,PRKD2,3%
same,%Inh,PRKD3,0%
same,%Inh,PRKG1,0%
same,%Inh,PRKG2,67%
same,%Inh,PRKR,0%
CCc1ccc(-c2ccc3c(c2)-c2nn(C)cc2S(=O)(=O)N3C)cc1,%Inh,PKAC-alpha,0%
same,%Inh,PKAC-beta,0%
same,%Inh,PKMYT1,0%
same,%Inh,PKN1,0%
same,%Inh,PKN2,0%
same,%Inh,PLK1; [1],8%
same,%Inh,PLK2,0%
same,%Inh,PLK3,56%
same,%Inh,PLK4,0%
same,%Inh,PRKCD,14%
same,%Inh,PRKCE,0%
same,%Inh,PRKCH,0%
same,%Inh,PRKCI,18%
same,%Inh,PRKCQ,10%
same,%Inh,PRKD1,0%
same,%Inh,PRKD2,13%
same,%Inh,PRKD3,0%
same,%Inh,PRKG1,0%
same,%Inh,PRKG2,0%
same,%Inh,PRKR,0%
COc1cc2ncn(-c3cc(OCc4ccncc4)c(C(N)=O)s3)c2cc1OC [GSK336313],%Inh,PKAC-alpha,0%
same,%Inh,PKAC-beta,0%
same,%Inh,PKMYT1,0%
same,%Inh,PKN1,31%
same,%Inh,PKN2,0%
same,%Inh,PLK1; 1 µM,81%
same,%Inh,PLK2,96.6%
same,%Inh,PLK3,55%
same,%Inh,PLK4,7%
same,%Inh,PRKCD,0%
same,%Inh,PRKCE,1%
same,%Inh,PRKCH,0%
same,%Inh,PRKCI,0%
same,%Inh,PRKCQ,0%
same,%Inh,PRKD1,47%
same,%Inh,PRKD2,3%
same,%Inh,PRKD3,15%
same,%Inh,PRKG1,0%
same,%Inh,PRKG2,0%
same,%Inh,PRKR,0%
Fc1cccc(CSc2nnc(-c3ccc4c(c3)CCO4)o2)c1,%Inh,PKAC-alpha,29%
same,%Inh,PKAC-beta,0%
same,%Inh,PKMYT1,24%
same,%Inh,PKN1,0%
same,%Inh,PKN2,0%
same,%Inh,PLK1; [1],0%
same,%Inh,PLK2,6%
same,%Inh,PLK3,11%
same,%Inh,PLK4,21%
same,%Inh,PRKCD,7%
same,%Inh,PRKCE,0%
same,%Inh,PRKCH,0%
same,%Inh,PRKCI,3%
same,%Inh,PRKCQ,15%
same,%Inh,PRKD1,0%
same,%Inh,PRKD2,12%
same,%Inh,PRKD3,0%
same,%Inh,PRKG1,0%
same,%Inh,PRKG2,26%
same,%Inh,PRKR,0%
O=C(NCc1cccs1)c1cc(C(=O)c2c(Cl)cccc2Cl)c[nH]1 [GW823670],%Inh,PKAC-alpha,6%
same,%Inh,PKAC-beta,3%
same,%Inh,PKMYT1,0%
same,%Inh,PKN1,0%
same,%Inh,PKN2,0%
same,%Inh,PLK1; [1],0%
same,%Inh,PLK2,0%
same,%Inh,PLK3,0%
same,%Inh,PLK4,0%
same,%Inh,PRKCD,0%
same,%Inh,PRKCE,9%
same,%Inh,PRKCH,0%
same,%Inh,PRKCI,0%
same,%Inh,PRKCQ,0%
same,%Inh,PRKD1,35%
same,%Inh,PRKD2,3%
same,%Inh,PRKD3,13%
same,%Inh,PRKG1,0%
same,%Inh,PRKG2,0%
same,%Inh,PRKR,0%
Nc1ncnc2c1ncn2-c1cccc2ccccc12 [SKF-97184],%Inh,PKAC-alpha,10%
same,%Inh,PKAC-beta,0%
same,%Inh,PKMYT1,0%
same,%Inh,PKN1,0%
same,%Inh,PKN2,0%
same,%Inh,PLK1; [1],28%
same,%Inh,PLK2,18%
same,%Inh,PLK3,9%
same,%Inh,PLK4,0%
same,%Inh,PRKCD,16%
same,%Inh,PRKCE,5%
same,%Inh,PRKCH,5%
same,%Inh,PRKCI,22%
same,%Inh,PRKCQ,0%
same,%Inh,PRKD1,0%
same,%Inh,PRKD2,0%
same,%Inh,PRKD3,0%
same,%Inh,PRKG1,0%
same,%Inh,PRKG2,0%
same,%Inh,PRKR,0%
Cc1ccccc1COc1cc(-n2cnc3cc(Cl)ccc32)sc1C(N)=O [GW813349],%Inh,PKAC-alpha,0%
same,%Inh,PKAC-beta,21%
same,%Inh,PKMYT1,0%
same,%Inh,PKN1,7%
same,%Inh,PKN2,0%
same,%Inh,PLK1; [1],97%
same,%Inh,PLK2,92.4%
same,%Inh,PLK3,92.8%
same,%Inh,PLK4,2%
same,%Inh,PRKCD,12%
same,%Inh,PRKCE,2%
same,%Inh,PRKCH,0%
same,%Inh,PRKCI,20%
same,%Inh,PRKCQ,1%
same,%Inh,PRKD1,7%
same,%Inh,PRKD2,0%
same,%Inh,PRKD3,0%
same,%Inh,PRKG1,8%
same,%Inh,PRKG2,7%
same,%Inh,PRKR,0%
CCc1nc(-c2cccc(C)c2)c(-c2ccncc2)s1,%Inh,PKAC-alpha,0%
same,%Inh,PKAC-beta,7%
same,%Inh,PKMYT1,8%
same,%Inh,PKN1,6%
same,%Inh,PKN2,0%
same,%Inh,PLK1; [1],0%
same,%Inh,PLK2,0%
same,%Inh,PLK3,14%
same,%Inh,PLK4,0%
same,%Inh,PRKCD,0%
same,%Inh,PRKCE,0%
same,%Inh,PRKCH,0%
same,%Inh,PRKCI,28%
same,%Inh,PRKCQ,6%
same,%Inh,PRKD1,0%
same,%Inh,PRKD2,26%
same,%Inh,PRKD3,9%
same,%Inh,PRKG1,0%
same,%Inh,PRKG2,11%
same,%Inh,PRKR,0%
COc1ccc(CNC(=O)NC2CCN(c3ccnc(Nc4ccc(F)cc4)n3)C2)cc1 (centres unmarked) [GSK1379706],%Inh,PKAC-alpha,0%
same,%Inh,PKAC-beta,0%
same,%Inh,PKMYT1,10%
same,%Inh,PKN1,14%
same,%Inh,PKN2,0%
same,%Inh,PLK1; [1],10%
same,%Inh,PLK2,0%
same,%Inh,PLK3,0%
same,%Inh,PLK4,19%
same,%Inh,PRKCD,0%
same,%Inh,PRKCE,27%
same,%Inh,PRKCH,12%
same,%Inh,PRKCI,0%
same,%Inh,PRKCQ,15%
same,%Inh,PRKD1,0%
same,%Inh,PRKD2,14%
same,%Inh,PRKD3,15%
same,%Inh,PRKG1,0%
same,%Inh,PRKG2,20%
same,%Inh,PRKR,15%
